# Unmarked numbers belong to inactive results.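 How the source made its calls: active = AUC reduced over 20% with Padj below 0.05 in at least 2 of 3 replicates; inactive = otherwise.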
# What was measured:
# Experiment in all cases: growth AUC relative to DMSO control (median of replicates) (fraction); higher = more growth (less inhibition), active = hit call of the paper
# Details in all cases: 20 µM; 24 h
# [1] = system: Coprococcus comes
# How it was run: (§1)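 Three biological replicates, each grown on a separate day, were combined as a median for every value. In each, a gut bacterial monoculture in mGAM started at OD600 0.05 and grew anaerobically at 37 °C with 20 µM compound (1% DMSO), with OD600 read hourly over 24 h. Area under the growth curve was normalised against the plate median of solvent-only wells, or against row and column medians on the industrial chemical plate, after the minimum OD was set to 0.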
# [2] = system: Escherichia coli ED1a
# How it was run: as §1
# [3] = system: Escherichia coli IAI1
# How it was run: as §1
# [4] = system: Eubacterium rectale
# How it was run: as §1
# [5] = system: Fusobacterium nucleatum subsp. animalis
# How it was run: as §1
# [6] = system: Lactobacillus gasseri
# How it was run: as §1
# [7] = system: Lactobacillus paracasei
# How it was run: as §1
# [8] = system: Odoribacter splanchnicus
# How it was run: as §1
# [9] = system: Parabacteroides distasonis
# How it was run: as §1
# [10] = system: Parabacteroides merdae
# How it was run: as §1
# [11] = system: Roseburia intestinalis
# How it was run: as §1
# [12] = system: Streptococcus salivarius
# How it was run: as §1
SMILES,growth AUC [1],growth AUC [2],growth AUC [3],growth AUC [4],growth AUC [5],growth AUC [6],growth AUC [7],growth AUC [8],growth AUC [9],growth AUC [10],growth AUC [11],growth AUC [12]
CCOC(=O)CC(SP(=O)(OC)OC)C(=O)OCC (stereo not drawn),1,0.97,0.976,1.09,0.893,0.883,0.973,0.913,0.902,0.975,0.997,1.01
COC(=O)NCc1cc(/C(C)=N/OCc2cccc(C)n2)ccc1Cl,1.03,1.01,0.972,0.998,0.933,0.911,0.969,1.01,0.919,0.955,0.957,1.01
N#Cc1sc2c(=O)c3ccccc3c(=O)c=2sc1C#N,0.921,0.945,0.957,0.911,0.881,1.01,0.875,0.926,0.928,0.968,1,0.908
COC(=O)[C@@H](C)N(C(=O)Cc1ccccc1)c1c(C)cccc1C,0.978,1.02,1.02,0.991,0.913,0.944,0.979,0.925,0.948,0.921,1.01,0.958
CNC(=O)Oc1cc(C)c(S(C)=O)c(C)c1 (stereo not drawn),0.997,1.01,0.97,0.884,1.09,0.963,0.952,0.996,1,1.05,0.965,1.01
CCSC(=O)N(CC)C1CCCCC1,0.988,0.987,1.03,1.01,1.01,1.2,1,0.975,1.07,1.03,1.07,0.948
CNC(=O)Oc1ccccc1OC(CCl)OC (stereo not drawn),1.01,1.02,1.02,1.16,1.19,1.04,1.04,1.05,0.988,1.06,0.961,0.996
CC1(C)C(C=C(Cl)Cl)C1C(=O)OC(C#N)c1cccc(Oc2ccccc2)c1 (stereo not drawn),0.945,1.01,0.98,1.05,1.05,0.776,0.951,1.07,0.98,1.02,0.871,0.937
O=C(O)c1cc(Oc2ccc(C(F)(F)F)cc2Cl)ccc1[N+](=O)[O-],0.967,0.992,0.948,1.06,0.957,0.95,0.966,1.03,0.896,0.971,0.963,0.987
Nc1nc(N)[nH]c(=O)n1,1.02,1.02,1.03,0.978,0.964,0.982,1.04,0.956,1.05,1.01,0.981,1
COP(=O)(OC)Oc1ccc(SC)c(C)c1,0.991,1,1.02,0.96,0.986,1.1,1,0.994,1.02,1.05,1.02,1
CCN(CC)c1c([N+](=O)[O-])cc(C(F)(F)F)c(N)c1[N+](=O)[O-],0.982,1.05,1.02,0.977,1.06,1.04,1.06,0.955,0.897,0.928,0.984,1.03
O=C(O)c1c(Cl)ccc2cc(Cl)cnc12,1,1,0.969,0.942,1.02,1.07,0.934,0.988,0.986,0.987,0.978,1.05
CN(C)C(=S)[S-].CN(C)C(=S)[S-].[Zn+2],0.834,0.953,0.906,0.563 (active),0.993,0.976,0.966,0.384 (active),0.954,0.699 (active),0.792,0.925
Nc1nc(N)nc(Cl)n1,1.02,1.04,1.01,0.971,1.08,1.02,0.991,1,1.01,1.02,1.05,1.03
CCc1cnc(C2=NC(C)(C(C)C)C(=O)N2)c(C(=O)O)c1 (stereo not drawn),0.975,0.995,1,0.962,0.981,1.04,0.924,0.961,0.989,1.01,1.02,1.02
Clc1ccc(C2(Cn3cncn3)CC(Br)CO2)c(Cl)c1 (stereo not drawn),0.997,0.989,1,0.806,0.914,0.891,0.987,0.961,0.952,0.924,0.99,0.988
COC(=O)c1cc(Oc2ccc(Cl)cc2Cl)ccc1[N+](=O)[O-],0.993,0.985,0.982,1.11,0.975,0.933,0.928,0.934,0.449 (active),0.958,0.891,1.02
COc1cc(OC)nc(NC(=O)[N-]S(=O)(=O)c2ncccc2OCC(F)(F)F)n1.[Na+],0.957,0.993,0.982,1.04,1.08,0.9,1.04,0.932,1.03,0.974,1.01,0.885
CC(C)(C)c1ccc(CSc2cnn(C(C)(C)C)c(=O)c2Cl)cc1,0.976,1,0.986,0.966,1.05,0.945,1.16,1.07,0.988,0.962,0.979,0.986
Cc1c(COC(=O)[C@@H]2[C@H](/C=C(\Cl)C(F)(F)F)C2(C)C)cccc1-c1ccccc1,1.03,1.02,1.02,0.938,1.07,0.862,0.982,1.03,1.01,0.965,0.924,0.949
O=c1ccc(=O)[nH][nH]1,0.996,0.973,0.976,1.06,0.877,0.957,1.11,1.08,1.01,0.99,1.01,0.965
N#Cc1c(O)c(Cl)c(Cl)c(C#N)c1Cl,1.02,0.989,0.987,0.938,0.868,1.02,0.986,0.912,1.03,0.994,1.06,1
C[C@@H](Oc1ccc(Oc2cnc3cc(Cl)ccc3n2)cc1)C(=O)O,1.05,1.02,1,0.987,1.08,0.997,1.04,0.97,0.983,1.03,1.04,1.01
